Hits are enriched below; roughly 2.8% of the tested compounds scored in any of these assays.
Shn3 3UTR inh = reduction of Shn3 3'UTR firefly luciferase signal, primary screen, Schnurri-3 inhibitor project, cell-based, Clone20 osteoblasts, set 2 | inhibition, % at 12.5 µM | AID 588674, 2011 | Clone20 osteoblast Shn3 3'UTR firefly luciferase, 24 h | 0.52% of 360,000 active;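 active means mean inhibition of at least 75% with every replicate also reaching 75%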;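 further: 0% = median of neutral control wells and 100% = pilot-screen positive control compound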
CF NFkB inh = inhibitors of PAF-induced NF-kB signaling, primary screen, cell-based, GFP fluorescence, uHTS; KKLEB NF-kB-GFP reporter, GFP fluorescence overnight; inhibition, % at 5 µM; 0.86% of 360,000 active;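 active means at least 50% inhibition at 5 µM, scaled per plate between neutral and stimulator controls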;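 further: PAF is a Pseudomonas aeruginosa culture filtrate used as stimulus; plate controls were PAF-stimulated DMSO wells for no effect and unstimulated DMSO wells for full effect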
HIF-2a block = HIF-2a reporter inhibitors, primary screen, luminescence, 786-0 RCC cells; 786-0 RCC cells HIF-2a reporter, luciferase luminescence, overnight; inhibition, % at 18.8 µM; 0.72% of 360,000 active; AID 624352, 2012;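 active means inhibition of the luminescence signal of 40% or more relative to plate controls, in a single-dose primary screen at 18.75 µM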
KKLEB tox = cytotoxicity in KKLEB CF airway cells, primary screen, cytotoxicity control for CF NF-kB inhibitor project, cell-based, uHTS, fluorescence assay plates | KKLEB CF airway cells viability, ATPlite luminescence, overnight; hits give low values; cells stimulated with P. aeruginosa culture filtrate | activity change (cytotoxicity), % at 5 µM | 0.36% of 360,000 active | AID 602141, 2011;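 active means corrected activity change at or below -50% at 5 µM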
MITF TRPM1 inh = inhibitors of MITF-dependent TRPM1 promoter reporter, primary screen, cell-based, SK-MEL-5, single point, luciferase; SK-MEL-5 TRPM1 promoter luciferase, 24 h; inhibition, % at 12.5 µM; 0.83% of 330,000 active; AID 488899, 2010;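 active means mean inhibition across replicates of 60% or more, whatever share of single replicates reaches that level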
Peg3 prom inh-1 = Peg3 promoter-driven luciferase inhibitors, primary screen, cell-based, HeLa, luciferase luminescence; HeLa PEG-Prom luciferase reporter, overnight; inhibition, % at 20 µM; 1.7% of 360,000 active;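 active means inhibition of at least 50% at 20 µM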
Peg3 prom inh-2 = Peg3 promoter reporter inhibitors, retest, confirmation, cell-based, HeLa, luciferase reporter, single concentration; shares compounds with Peg3 prom inh-1; HeLa PEG-Prom luciferase reporter, luminescence, overnight; inhibition, % at 20 µM; 84% of 1,300 active; AID 602417, 2012;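 active means at 20 µM dose, 40% or more inhibition averaged across four replicates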
CF NFkB inh conf = inhibitors of PAF-induced NF-kB signaling, retest, confirmation, cell-based, GFP fluorescence, single concentration. KKLEB CF airway cells, overnight. 64% of 1,300 active. inhibition, % at 5 µM. shares compounds with CF NFkB inh. AID 602472, 2012; in the data active means inhibition above about 40%;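 further: stimulus PAF is a Pseudomonas aeruginosa filtrate and not platelet activating factor; plate controls were DMSO wells with stimulus for no effect and unstimulated DMSO wells for full effect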
Mdm2 MdmX conf = retested Mdm2-MdmX interaction blockers, confirmation, cell-based, luminescence, single concentration, set 2. SaOS-2 split-luciferase Mdm2/MdmX complementation. inhibition, % at 8 µM. 99% of 740 active. shares compounds with HIF-2a block. AID 504601, 2011;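 active means mean inhibition of the luminescence signal across two replicates at or above 26 percent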
Target sequence (O15151 whole entry, looked up): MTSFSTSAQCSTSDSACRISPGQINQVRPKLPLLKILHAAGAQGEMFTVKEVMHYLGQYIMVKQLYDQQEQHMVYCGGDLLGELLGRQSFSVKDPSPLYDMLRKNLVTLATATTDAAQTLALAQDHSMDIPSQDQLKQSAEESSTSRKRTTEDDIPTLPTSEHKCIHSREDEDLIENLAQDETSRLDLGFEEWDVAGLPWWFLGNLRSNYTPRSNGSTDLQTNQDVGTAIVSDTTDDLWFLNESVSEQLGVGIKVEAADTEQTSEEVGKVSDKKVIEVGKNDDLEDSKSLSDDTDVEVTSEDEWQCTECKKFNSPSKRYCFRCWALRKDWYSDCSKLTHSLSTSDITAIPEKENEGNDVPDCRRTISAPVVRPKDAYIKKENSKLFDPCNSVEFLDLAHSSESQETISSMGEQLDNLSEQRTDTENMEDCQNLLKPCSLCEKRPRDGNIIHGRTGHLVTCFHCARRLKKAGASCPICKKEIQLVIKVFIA
Target sequence (Q00987 whole entry, looked up): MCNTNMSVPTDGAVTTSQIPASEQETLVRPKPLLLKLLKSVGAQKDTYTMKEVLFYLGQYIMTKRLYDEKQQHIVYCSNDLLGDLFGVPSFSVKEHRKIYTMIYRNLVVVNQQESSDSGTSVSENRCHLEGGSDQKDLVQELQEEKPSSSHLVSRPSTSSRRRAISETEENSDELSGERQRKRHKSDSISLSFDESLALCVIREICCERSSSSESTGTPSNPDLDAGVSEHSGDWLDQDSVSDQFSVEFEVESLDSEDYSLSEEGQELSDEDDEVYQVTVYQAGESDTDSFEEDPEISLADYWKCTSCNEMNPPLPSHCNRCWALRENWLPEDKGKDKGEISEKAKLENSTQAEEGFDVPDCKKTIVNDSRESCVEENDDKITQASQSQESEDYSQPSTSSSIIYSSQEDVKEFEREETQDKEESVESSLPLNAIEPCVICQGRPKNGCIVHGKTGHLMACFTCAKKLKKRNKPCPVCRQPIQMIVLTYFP
HIF-2a inh conf = HIF-2a reporter inhibitor retest, confirmation, luminescence, 786-0 RCC cells; shares compounds with HIF-2a block; HIF-2a luciferase reporter luminescence, overnight; 56% of 1,800 active; AID 651580, 2012; inhibition, % at 18.8 µM;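 active means mean inhibition across four replicates of at least 40 percent at the single tested concentration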
HIF-1a cs = HIF-1a luciferase reporter signal reduction – MiaPaCa-2 cells, single concentration, counter-screen for HIF-2a inhibitor project, confirmation. 72% of 1,800 active. shares compounds with HIF-2a block. MiaPaCa-2 HIF-1a luciferase reporter, desferoxamine, overnight. inhibition, % at 18.8 µM. AID 651589, 2012;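 active means mean inhibition of the reporter signal across four replicates at the single tested dose of 50% or more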
Active calls of the source: *; ? = inconclusive; / = no result shown.

SMILES	Shn3 3UTR inh	CF NFkB inh	HIF-2a block	KKLEB tox	MITF TRPM1 inh	Peg3 prom inh-1	Peg3 prom inh-2	HIF-2a inh conf	HIF-1a cs	others
COc1ccc(C(CCNC(C)c2ccccc2)C(C)C)cc1 (stereo not drawn)	-10	6	4	-5	/	-8	/	/	/
CCCN1CCC(=O)N([C@H](CN=[N+]=[N-])CC(C)C)CC1	-14	-14	5	16	0	1	/	/	/
N#Cc1c(N)nc(SCc2ccncc2)c(C#N)c1-c1cccs1	58	4	45*	-4	8	54*	70*	29	61*
CC(C)(C#N)NC(=O)C1CCCN1S(=O)(=O)c1ccc2ccccc2c1 (stereo not drawn)	5	7	14	-5	12	7	/	/	/
Cc1csc(NC(=O)c2cn3ccccc3n2)n1	65	-28	53*	3	54	69*	65*	77*	51*
CCOC(=O)/C(=C/C=C1\Sc2cc(C)c(C)cc2N1CC)C(C)=O	51	-85	11	4	11	5	/	/	/
Cc1ccc(C(=O)Nc2ncc([N+](=O)[O-])s2)cc1	81	31	53*	-6	63*	76*	56*	80*	93*
CC[C@]1(C(=O)OC)[C@H]2C(=O)N(C)C(=O)[C@H]2[C@H]2CN=C(SC)N21	-6	12	1	11	1	18	/	/	/
O=C(NCc1c(Cl)cccc1Cl)c1[nH]c(C(F)(F)F)nc1-c1ccccc1	7	9	-2	9	/	17	/	/	/
CCC(C)c1ccc(OCC(=O)Nc2ccc3c(c2)C(=O)NC3=O)cc1 (stereo not drawn)	0	27	-9	-21	-6	2	/	/	/
C/C(=N/NC(=O)c1cc(C2CC2)[nH]n1)c1cccs1	49	14	49*	-12	50	63*	47*	67*	16
Cc1cccc(C)c1NC(=O)c1nc(S(=O)(=O)Cc2ccccc2)ncc1Cl	96*	95*	77*	-88*	91*	100*	97*	69*	91*
COc1ccc(-n2nc(C(=O)NCC(=O)Nc3cc(OC)c(OC)c(OC)c3)c3ccccc3c2=O)cc1OC	13	83*	6	-26	11	55*	44*	/	/	CF NFkB inh conf=90*
O=C(NCCc1ccccc1F)c1ccc2c(c1)OCCO2	?	2	91*	-26	88*	106*	93*	96*	101*	Mdm2 MdmX conf=96*
C/C(=N\NC(=O)c1ccncc1)c1cccs1	-14	4	-79	-2	-12	-52	/	/	/
CC(=O)c1c(NCCc2ccccc2)nc(=S)n(-c2ccccc2)c1C	11	-16	92*	13	6	101*	99*	-11	20
CCCn1c(C)cc(C(=O)CN2C(=O)c3ccccc3S2(=O)=O)c1C	83*	-1	91*	6	/	89*	87*	95*	95*
O=C(CN1C(=O)CCC1=O)Nc1nc(-c2ccccn2)cs1	11	-30	10	-5	4	5	/	/	/
Cc1ccc(/C=N/Nc2nncc(-c3ccccc3)n2)o1	-18	-2	-92	1	-34	-119	/	/	/
CCOC(=O)CN1CC23C=CC(O2)C(C(=O)Nc2ccc(C(C)=O)cc2)C3C1=O (stereo not drawn)	-7	-4	-38	25	/	-6	/	/	/
COc1cc(NC(C)CCCN)c2nc(C)ccc2c1Oc1ccc(F)cc1 (stereo not drawn)	-10	-27	-14	-4	/	-44	/	/	/
S=C(Nc1ccccc1)Nc1ccc(OCc2ccc(Cl)cc2Cl)cc1	85*	2	93*	0	82*	79*	74*	98*	100*
CCCCCCCCCCCCCCC(O)C[N+](C)(CCO)CCO (stereo not drawn)	-7	55*	73*	-34	3	70*	73*	39	84*	CF NFkB inh conf=56*
CN(CCC#N)C(=O)COC(=O)c1ccccc1C(=O)c1ccc(Cl)c([N+](=O)[O-])c1	7	76*	43*	-28	66*	95*	33	0	68*	CF NFkB inh conf=97*
CC1CCN(C(=O)COC(=O)CSc2ccc(C(N)=O)cc2[N+](=O)[O-])CC1	6	-10	5	-4	-3	18	/	/	/
SMILES	Shn3 3UTR inh	CF NFkB inh	HIF-2a block	KKLEB tox	MITF TRPM1 inh	Peg3 prom inh-1	Peg3 prom inh-2	HIF-2a inh conf	HIF-1a cs	others
COc1ccc(Nc2nccc(-c3cccc(N)c3)n2)cc1	-174	71*	-195	20	-4	73*	-117	/	/	CF NFkB inh conf=94*
COC(=O)Cc1[nH]n(-c2nc3ccccc3s2)c(=O)c1C(C)=Nc1ccc(C)cc1	49	4	87*	8	97*	91*	94*	92*	102*
Cc1cccc(-n2ncc3c(N(C)C4CCCCC4)ncnc32)c1	76	9	66*	-54*	80*	75*	82*	81*	101*
COC(=O)C1=C(C)N(Cc2ccco2)C(=O)/C1=C\c1ccc(N(C)C)cc1	36	-34	-2	-19	-9	0	/	/	/
Cc1ccc(S(=O)(=O)Nc2cccc3cccnc23)c([N+](=O)[O-])c1	47	68*	57*	0	88*	103*	95*	75*	-216	CF NFkB inh conf=108*;Mdm2 MdmX conf=101*
COC(=O)c1nccc2c1[nH]c1ccccc12	-7	-36	-17	7	-21	-13	/	/	/
